ATXN2 expr inh: inhibitors of ATXN2 expression | HEK-293 ATXN2-luciferase reporter, luminescence, 24 h | Potency, µM (highest dose often 57 µM), without a hit: at the highest dose activity change, negative = inhibition, actives largely listed as inhibitors | 360,000 compounds, 0.72% hits | AID 1745845; also: potency is read from the fitted curve at half-maximal effect; % is scaled to controls: 0 for no effect and ±100 for the full control effect; nearly all actives have a fitted effect of over 55% in size
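ATXN2-luciferase reporter cells (luciferase flanked by upstream and downstream ATXN2 gene portions) were treated 24 h at 37 °C with compounds at up to 57 uM. SteadyGlo luminescence gave expression; GF-AFC fluorescence gave viability.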
a7 integrin act: activates integrin-mediated alleviation for muscular dystrophy; alpha7betagal myoblasts, beta-gal FDG fluorescence, 48 h; Potency, µM (doses to about 38.3 µM), without a hit: at the highest dose activation, actives largely listed as activators; 350,000 compounds, 0.064% hits;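 also: potency is read from the fitted curve at half-maximal effect; 100% = response of the positive control SU9516; nearly all actives have a fitted effect of over 60% in size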
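Alpha7betagal+/- myoblasts (passage 13) were plated 16-24 hr, then exposed to compounds (1:260 dilution of DMSO stock) for 48 hours at 37C. After MPER lysis, β-galactosidase reporter activity was read as FDG fluorescence (ex 480/em 540) after 30 minutes.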
S2 tox: cell viability loss in ATXN counter-screen. Potency, µM (top dose mostly 56.7 µM), most hits filed as cytotoxic. S2 cells (HEK-293 line with an ATXN2-luciferase reporter) viability, CellTiter-Fluor protease fluorescence, 24 h. 400,000 compounds, 0.49% hits; also: potency is read from the fitted curve at half-maximal effect; nearly all actives have a fitted effect of over 40% in size
IL1B secr inh: inhibitors of inflammasome signaling (IL-1 beta secretion) | THP-1 LPS/ATP IL-1B secretion, AlphaLISA, 16 h; active compounds read low | activity change, % at 57.5 µM | 360,000 compounds, 4.7% hits; in the data active = activity change below about -50%; inconclusive = mostly about -30% to -49%; also: % is scaled to controls: 0 for no effect and ±100 for the full control effect
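Secreted IL-1B measured by AlphaLISA bead assay after 16 h compound exposure of THP-1 cells; compounds (final up to 57.5 uM) added 1 h before LPS (250 ng/mL) and ATP (1.25 mM) stimulation; lower signal means less secretion.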
D3 ag: D3 dopamine receptor (human) agonism; P35462; D3R DiscoveRx beta-arrestin cells, luminescence, 90 min; max activation, %; 410,000 compounds, 0.58% hits; AID 652048; in the data active = max activation above about 30%; also: 0% is about no effect
Target sequence (P35462 whole entry, looked up): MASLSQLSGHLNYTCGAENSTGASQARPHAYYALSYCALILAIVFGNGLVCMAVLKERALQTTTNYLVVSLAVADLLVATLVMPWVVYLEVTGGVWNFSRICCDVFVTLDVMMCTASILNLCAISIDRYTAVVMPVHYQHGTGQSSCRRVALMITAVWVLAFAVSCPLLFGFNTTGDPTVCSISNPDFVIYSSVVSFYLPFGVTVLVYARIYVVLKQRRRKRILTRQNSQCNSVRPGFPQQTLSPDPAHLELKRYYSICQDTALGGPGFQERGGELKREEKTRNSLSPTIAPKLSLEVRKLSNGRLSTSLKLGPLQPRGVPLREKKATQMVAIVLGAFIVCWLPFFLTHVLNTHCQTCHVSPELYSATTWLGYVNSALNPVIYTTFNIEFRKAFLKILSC
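Agonist-mode cell screen: cells plated at 1500/well and incubated overnight at 37 °C, then exposed to library compounds for 90 min at 37 °C. Detection reagent was added for 30–60 min at room temperature, and luminescence was read.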
D3 antag: D3 dopamine receptor (human) antagonism. max response, negative = inhibition, %. D3R cells, DiscoveRx beta-arrestin luminescence, antagonist mode; active compounds read low. 360,000 compounds, 2.5% hits. P35462. AID 652054; in the data active = max response below about -50%; inconclusive = no clear call, values can overlap the other calls; also: % is scaled to controls: 0 for no effect and ±100 for the full control effect
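Cells plated overnight at 1500 cells/well, then exposed to library compounds with dopamine controls for 90 minutes at 37 degrees C. DiscoveRx reagent added for 30–60 minutes at room temperature; luminescence read, quantitative HTS format.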
Numbers without * were called inactive; i = inactive; ? = inconclusive; / = not tested or not shown; [ ] = dose if it differs, or a comment. Compounds with a hit are over-represented: about 7% of the library has one in this group of screens. Unless noted, calls follow the shape of the dose curve; as a rule, active = well fitted curve in the direction sought with a large enough effect; inconclusive = small, poorly fitted or top-dose-only effect, or another doubt; inactive = no such curve, though single readings can be large; an effect the other way counts as inactive or inconclusive.

SMILES	ATXN2 expr inh	a7 integrin act	S2 tox	IL1B secr inh	D3 ag	D3 antag
O=C(C1=C[C@@H](c2csc3ccccc23)C[C@@H](OCCCCO)O1)N1CCN(Cc2ccc3c(c2)OCO3)CC1	?	17.0%	?	?	-51.4	?
O=c1oc2ccccc2c(N2CCCC2)c1CN1CCCC1	3.0%	0.0%	i	17.1	-18.1	-22.0
CC(C)CN(C(=O)COC(=O)c1cnc(Cl)c(Cl)c1)c1c(N)n(Cc2ccccc2)c(=O)[nH]c1=O	3.0%	-55.2%	i	-96.4*	-17.8	-11.2
O=c1oc2ccccc2c(Cl)c1CN1CCCCC1	?	-62.9%	?	-9.2	-21.4	-76.3*
CCCCOc1ccc(S(=O)(=O)NC(=O)C2(C)CCN2C(=O)c2c(C)noc2C)cc1 (centres undefined)	3.8%	/	i	14.5	-4.2	-10.7
Oc1ccc(C[C@H]2CN([C@@H](Cc3ccc(O)cc3)CN3CCC[C@@H]3CN3C(=S)NC[C@@H]3Cc3ccccc3)C(=S)N2CC2CCCCCC2)cc1	10µM*	/	8.91µM*	-51.2*	-10.4	-21.7
CCC(C)[C@H]1CNC(=O)C(=O)N1CCCc1cc(OC)c(OC)c(OC)c1 (some centres undefined)	1.7%	-7.7%	i	-0.1	7.7	5.9
Cc1ccc(C)c(N2CCN(C(=O)CCCOc3cc(=O)n(C)c4ccccc34)CC2)c1	?	0.1%	?	?	78.9*	29.7
O=C1c2ccccc2C(=O)N1CCC#Cc1ccc2cc(CCCO)oc(=O)c2c1	10.1%	6.3%	i	-10.5	33.1*	82.9
N#Cc1c(NCCN)nc(-c2ccco2)c2c1CCCC2	12.6µM*	-56.1%	i	-104.8*	-2.3	25.9
CSc1c(C#N)sc(=S)n1-c1ccc(C)cc1	-31.4%[11.3 µM]	-7.6%	?	-5.4	-3.3	7.3
Cc1noc(C)c1COc1ccccc1C(=O)NCCOc1ccccc1F	/	?	i	34.0	-2.9	-4.1
Cn1c(N)c(C(=O)COC(=O)c2cccnc2Cl)c(=O)n(C)c1=O	4.2%	-16.9%	i	-23.1	3.3	1.4
CC(C)(C)OC(=O)NC1CC2CCCC(C1)N2Cc1ccccc1 (centres undefined)	7.2%	11.8%	i	-5.6	-21.2	-85.5*
Cc1ccc(Cc2nc3ccccc3n2C(CCc2ccccc2)c2nc3ccccc3[nH]2)cc1 (centres undefined)	/	/	/	-69.1*	-2.9	0.2
CC(C)(C)C1CCC(OCC(O)CN2CCN(c3ccccn3)CC2)CC1 (centres undefined)	-5.0%	-22.4%	i	?	65.2*	-3.9
O=C(NC1CCCCC1)C(c1ccnc2ccccc12)n1c(=O)c(-c2cc3ccccc3[nH]2)nc2ccccc21 (centres undefined)	/	/	/	-11.8	6.0	14.9
Cc1cccc(NS(=O)(=O)c2ccc(C)c(NS(=O)(=O)c3cccs3)c2)c1	22.0%	-8.5%	i	-61.6*	3.7	-24.8
O=C(c1cc2ccccc2cc1O)N1CCN(c2ccccn2)CC1	-6.5%	-27.2%	i	-0.9	-2.7	-6.2
OC(CNC1CCCCCC1)COc1cccc2ccccc12 (centres undefined)	?	?	?	-105.3*	-19.6	-75.5*
NC(=S)N/N=C/c1ccccc1	-3.6%	-25.1%	i	15.2	4.4	-8.7
CCC(=O)Nc1cc(C(=O)OC(C(=O)c2ccc(C)c(C)c2)c2ccccc2)ccc1C (centres undefined)	-13.5%	13.8%	i	-58.5*	-1.6	-8.7
Cn1c(=O)c2c(nc(N3CCNCC3)n2Cc2cccc3ccccc23)n(C)c1=O	-25.4%	-47.7%	i	-20.6	-8.9	-68.8*
COc1ccc(C(=O)Nc2ccc(Nc3ccccc3)cc2)cc1[N+](=O)[O-]	/	-24.3%	?	-15.8	-2.5	-14.0
COc1cc(/C=C2/SC(=S)N(CC3CCCO3)C2=O)ccc1O (centres undefined)	32.4%	-170.7%	?	-73.9*	-7.0	60.5
SMILES	ATXN2 expr inh	a7 integrin act	S2 tox	IL1B secr inh	D3 ag	D3 antag
CCC(C)(C)NC(=O)c1ccc2c(c1)N(CC(=O)NC1CCCC1)C(=O)C(C)(C)O2	1.1%	-8.9%	?	-10.4	-14.1	-62.5*
COc1cc2ccccc2cc1C(=O)Nc1ccc(Br)cn1	6.2%	26.0%	i	15.7	6.5	17.5
CCCN1C(=O)c2ccccc2NC1c1ccc(Cl)cc1 (centres undefined)	3.6%	26.5%	i	28.2	-0.7	-4.9
CC(C)(C)NC(=O)CSc1nnc(Cc2ccccc2)n1CC1CCCO1 (centres undefined)	-13.4%	9.1%	i	-10.7	-3.6	-2.8
CCN(CC)CCN(C(=O)c1cc2ccccc2cc1OC)c1nc2ccc(F)cc2s1	-27.6%	-68.1%	i	-58.6*	-19.5	?
CC(=O)Nc1cc(S(=O)(=O)Nc2ccccc2)c(C)cc1C	3.1%	14.7%	i	14.5	-14.0	17.4
CC(C)N(Cc1ccccc1)C(=O)COC(=O)c1ccc2c(c1)OCCO2	-1.9%	12.0%	i	-3.2	2.8	-6.1
O=C(/C=C/c1cccc(F)c1)N1CCN(c2ccccn2)CC1	9.2%	2.3%	i	31.6	-7.2	-10.2
CC(C)C1(c2ccsc2)NC(=O)NC1=O (centres undefined)	1.0%	14.2%	i	0.0	-3.6	20.0
COC(=O)c1ccc(COC(=O)c2cccn2C)o1	42.0%	-2.3%	i	16.6	2.9	1.1
COc1ccc(N(CC(=O)NC2CCCC2)C(=O)c2ccc(N3CCCCC3)nc2)cc1	1.2%	0.2%	i	33.4	-1.8	14.2
COc1ccc(CN2CCN(c3ccccc3OC)CC2)c(OC)c1	/	?	i	2.2	-4.6	-100.4*
CCN(CC)CCNC(=O)c1[nH]c2ccc(OCc3ccccc3)cc2c1C	?	-45.1%	?	-94.6*	-8.9	-86.0*
CC(=Cc1cccs1)C(=O)c1ccccc1	/	-7.0%	i	11.6	6.4	5.7
CCC[C@@H](CN1CCC[C@H]1CN1C(N)=NC[C@H]1CC(C)C)N1C[C@@H]([C@H](C)CC)N(CCCC2CCCC2)C1=N	-5.7%	-15.0%	i	-57.6*	-42.0	-15.5

Bioassay records as filed in PubChem BioAssay.
